ROC1-CUL1 inh: inhibitors of human ROC1-CUL1 ubiquitin ligase activity; E3 ubiquitin-protein ligase RBX1 (Homo sapiens) + Cullin-1 (Homo sapiens), P62877+Q13616; in vitro K48 di-Ub FRET, acceptor:donor ratio, 45 min; inhibition, % at 10 µM; 140,000 tested, 0.6% active; AID 1347404, 2020; in the data active = inhibition above about 25%
A number is an active result. The sample as a whole holds a higher share of hits than the screen did.

Cc1ccc(/C=C2\SC(=Nc3ccc(C)c(C)c3)NC2=O)o1 was read as ROC1-CUL1 inh inactive.
Screening CC(C)N1C(=O)C(C=Nc2cc(Cl)c(Cl)cc2Cl)C(=O)N(Cc2ccco2)C1=O (stereo unspecified) returned ROC1-CUL1 inh inactive.
CC1CCN(S(=O)(=O)c2ccc3c4c(cccc24)C(=O)N3)CC1 was read as ROC1-CUL1 inh inactive.
O=C(Nc1cnn(Cc2ccc(Cl)c(Cl)c2)c1)c1sc2ccccc2c1Cl was read as ROC1-CUL1 inh inactive.
`C(=C1Sc2ccccc2S1)c1ccco1` gave ROC1-CUL1 inh 57.3.
Screening COc1ccc(CNC(=O)CCC2(Cc3ccc(F)c(OC)c3)CCC(=O)N2)cc1 (stereo unspecified) returned ROC1-CUL1 inh inactive.
COc1ccccc1NC(=O)CSc1nc2scc(-c3ccc(C)o3)c2c(=O)n1-c1ccccc1 was read as ROC1-CUL1 inh inactive.
`COC(=O)C1C(C)=Nc2ncnn2C1c1cccnc1` (stereo unspecified) gave ROC1-CUL1 inh inactive.
`Cc1ccc(N2C(=O)/C(=C/c3ccc(C(=O)O)cc3)SC2=S)cc1C` gave ROC1-CUL1 inh inactive.
`CC(C)C(=O)N1CCN(Cc2cccc(F)c2)CC1` gave ROC1-CUL1 inh inactive.
`O=C(CSc1nc(-c2ccccc2)cs1)NC1=NN(c2ccccc2)C(=O)C1` gave ROC1-CUL1 inh inactive.
For Cc1ccc2cc(C3=C/C(=C/c4ccc(N5CCOCC5)o4)C(=O)O3)ccc2c1 the results were ROC1-CUL1 inh 96.
Cc1ccc(OC(C)C(=O)Nc2nccs2)c(C)c1 (stereo unspecified) was read as ROC1-CUL1 inh inactive.
For CCOc1ccc(N2C(=O)C(C=Nc3cc(N)cc(C(=O)O)c3)C(=O)NC2=S)cc1 (stereo unspecified) the results were ROC1-CUL1 inh 90.
For COc1ccc(C2C3=C(CCCC3=O)N(c3cccc(C(F)(F)F)c3)C(=N)C2C#N)cc1COc1ccc(C)cc1[N+](=O)[O-] (stereo unspecified) the results were ROC1-CUL1 inh inactive.
CCOC(=O)c1cccc2c1N[C@@H](c1ccc(F)cc1)[C@H]1CC=C[C@@H]21 was read as ROC1-CUL1 inh inactive.
`COC(=O)c1cc(Br)cc(O)c1O` gave ROC1-CUL1 inh 83.
For O=C(Nc1ccc(Oc2ccccc2)cc1)c1ccncc1 the results were ROC1-CUL1 inh inactive.
For CCCCS(=O)(=O)N1CCCC(C(=O)Nc2ccc(F)cc2)C1 (stereo unspecified) the results were ROC1-CUL1 inh inactive.
`CC(C)(C)c1ccc(/C=C/c2[nH]c(=O)[nH]c(=O)c2[N+](=O)[O-])cc1` gave ROC1-CUL1 inh 99.
Screening Cc1cc2ccccc2n1CCNC(=O)CC1C(=O)NCCN1Cc1ccoc1 (stereo unspecified) returned ROC1-CUL1 inh inactive.
Screening CCOCCN1N=C(C)C(C)n2c1nc1c2c(=O)n(C)c(=O)n1C (stereo unspecified) returned ROC1-CUL1 inh inactive.
CCCOc1c(Br)cc(C2NC(=S)NC(c3ccccc3)=C2C(=O)Nc2ccc(C)cc2)cc1OC (stereo unspecified) was read as ROC1-CUL1 inh inactive.
`O=C1CCCc2c1c1cccc3c1n2CCC3` gave ROC1-CUL1 inh inactive.
For COc1ccc(CCCC(=O)N/N=C/c2cc(OC)c(OC)cc2[N+](=O)[O-])cc1C the results were ROC1-CUL1 inh inactive.
`COc1cccc(N2C(=O)/C(=C/c3ccc(O)cc3)SC2=S)c1` gave ROC1-CUL1 inh inactive.
`CCOC(=O)C1C(=N)n2c(s/c(=C\c3ccco3)c2=O)=C(C#N)C1c1ccco1` (stereo unspecified) gave ROC1-CUL1 inh inactive.
For O=C(O)c1cc(-c2ccc(CC3=NC(=O)N(Cc4ccccc4)C3=O)o2)ccc1Cl the results were ROC1-CUL1 inh 58.
Cc1ccc(C(C)C)c(OCC(=O)N(Cc2ccc(Br)cc2)c2ccccc2C(=O)O)c1 was read as ROC1-CUL1 inh inactive.
For CCOC(=O)C1=C(C)N=c2s/c(=C/c3cc(Br)c(O)cc3O)c(=O)n2C1c1ccc(OCC)cc1 (stereo unspecified) the results were ROC1-CUL1 inh 66.5.
CC1C(=NC(=O)c2cc(-c3cccc(Cl)c3)on2)C(=O)N(c2ccccc2)N1C (stereo unspecified) was read as ROC1-CUL1 inh inactive.
`CCc1ccc(N2NC(=O)/C(=C/c3ccc(OC(=O)c4cccs4)c(OC)c3)C2=O)cc1` gave ROC1-CUL1 inh inactive.
Cc1ccc(NC(=O)C2CCN(C3NS(=O)(=O)C(c4ccc(C(C)C)cc4)C3C)CC2)cc1 (stereo unspecified) was read as ROC1-CUL1 inh inactive.
C=CCn1c(Sc2nc3c(C(=O)OCC)nnn3c3ccccc23)nnc1-c1ccccc1 was read as ROC1-CUL1 inh inactive.
`N#CC1C(=N)S/C(=C/c2ccco2)C1=N` (stereo unspecified) gave ROC1-CUL1 inh inactive.
Screening O=C(O)c1ccc(-c2ccc(CC3=NC(=O)N(Cc4ccccc4F)C3=O)o2)cc1Cl returned ROC1-CUL1 inh inactive.
`CCOC(=O)c1nnn2c1nc(Cl)c1ccccc12` gave ROC1-CUL1 inh 79.
For O=C1NN(c2ccc(Cl)cc2)C(=O)/C1=C/c1ccc(O)cc1 the results were ROC1-CUL1 inh inactive.
OCc1ccccc1C#Cc1ccccc1 was read as ROC1-CUL1 inh inactive.
For Cn1nnnc1Sc1ccc([N+](=O)[O-])c(Sc2nnnn2C)n1 the results were ROC1-CUL1 inh 32.
For CCOc1cc(C=C2C(=O)NC(=S)NC2=O)cc(Cl)c1OCc1ccc(C(=O)O)cc1 the results were ROC1-CUL1 inh 50.
Screening CN1CCN(CC(O)COC23CC4CC(CC(C4)C2)C3)CC1 (stereo unspecified) returned ROC1-CUL1 inh inactive.
`COc1cccc(NC(=O)/C=C/c2cn(C)nc2C)c1` gave ROC1-CUL1 inh inactive.
Screening CCC1(CC)Cc2ccccc2C(C2C(=O)N(c3ccccc3)N=C2C)=N1 (stereo unspecified) returned ROC1-CUL1 inh inactive.
CC1=NN(c2cc(Cl)cc(Cl)c2)C(=O)/C1=C\c1ccc(N2CCOCC2)cc1 was read as ROC1-CUL1 inh inactive.
`COc1ccc(/C=C2/C(=O)NN(c3ccc(Br)cc3)C2=O)cc1` gave ROC1-CUL1 inh inactive.
`O=c1c(-c2ccccc2)c(Cl)oc2ccc3ccccc3c12` gave ROC1-CUL1 inh inactive.
Screening CC(C)Cc1csc2ncnc(N3CCCC3)c12 returned ROC1-CUL1 inh inactive.
`O=C1NN(c2ccccc2)C(=O)/C1=C/c1ccccc1OCc1ccc(Cl)c(Cl)c1` gave ROC1-CUL1 inh inactive.
O=C(CCSc1nc2ccccc2o1)Nc1ccccc1Cl was read as ROC1-CUL1 inh inactive.
For CC1CCc2c(sc(NC(=O)CC34CC5CC(CC(C5)C3)C4)c2C#N)C1 (stereo unspecified) the results were ROC1-CUL1 inh inactive.
For CCN(CC)c1ccc2c(Cl)c(C(COC(C)=O)OC(C)=O)c(=O)oc2c1 (stereo unspecified) the results were ROC1-CUL1 inh inactive.
`COc1ccc(-c2c(C#N)c(N)nc3c2CCCCCCCCCC3)cc1` gave ROC1-CUL1 inh inactive.
For O=C(Oc1ccc2c(C(F)(F)F)cc(=O)oc2c1)c1ccccc1 the results were ROC1-CUL1 inh inactive.
Cc1cccc(N=C2NC(=O)/C(=C\c3ccc(OCc4ccccc4)cc3)S2)c1 was read as ROC1-CUL1 inh inactive.
For O=c1cc(C(F)(F)F)nc(N2CCN(Cc3ccc4c(c3)OCO4)CC2)[nH]1 the results were ROC1-CUL1 inh inactive.

Source: PubChem BioAssay
